Measurements reported in PubChem BioAssay AID1159580 (chemical genetic matrix, 2015).
The whole screen tested about 5,500 compounds, of which about 2,000 (36%) were called active. Another 18% or so got no clear call; they are omitted. This is one part of the list. Values without a mark were called inactive. Rule as the data show it: active = normalized growth mostly below about 0.91 (no sharp cut-off); inconclusive = no clear call, values can overlap the other calls; inactive = mostly above about 0.92.

Experiment: chemical genetic growth profiling, strain panel (AID 1159580);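 also: tested at 20 µM; growth read once vehicle control cultures reached saturation at 30 °C; 1 = growth at the plate median or of vehicle wells; lower values mean less growth of the strain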
Conditions: S. cerevisiae deletion strains, growth OD
[1] = locus YAL040C, strain CLN3, active compounds read low
[2] = locus YCL061C, strain MRC1 (second series), active compounds read low
[3] = locus YDR363W, strain ESC2, active compounds read low
[4] = locus YER002W, strain NOP16, active compounds read low
[5] = locus YNL175C, strain NOP13, active compounds read low
[6] = locus YNL197C, strain WHI3, active compounds read low
[7] = locus YNL224C, strain SQS1, active compounds read low
[8] = locus YOR083W, strain WHI5 (second series), active compounds read low

SMILES	normalized growth [1]	normalized growth [2]	normalized growth [3]	normalized growth [4]	normalized growth (locus YGR078C, strain PAC10, active compounds read low)	normalized growth (locus YNL128W, strain TEP1, active compounds read low)	normalized growth [5]	normalized growth [6]	normalized growth [7]	normalized growth [8]	normalized growth (locus YPL241C, strain CIN2, active compounds read low)	normalized growth (locus YMR263W, strain SAP30, active compounds read low)	normalized growth (locus YMR307W, strain GAS1, active compounds read low)	normalized growth (locus YNL153C, strain GIM3, active compounds read low)	normalized growth (locus YNL322C, strain KRE1, active compounds read low)
C[N+]1(C)CCN(c2ccccc2)CC1	0.873 (active)	1	1.04	0.961	1	0.997	0.974	0.958	1	0.979	1				
C[N+]1(C)CCC(OC(=O)C(c2ccccc2)c2ccccc2)CC1	1.08	0.992	0.956	0.999			1.01	1.03	1.01	1.02		0.987	0.988	1.01	0.915
